Screening results: PubChem, several laboratories
An excerpt weighted towards active compounds, which were near 7.8% of everything screened.
sEH inh – blocks human soluble epoxide hydrolase activity; P34913; recombinant human sEH enzymatic activity assay; inhibition, % at 2 µM; 91,000 compounds, 0.34% hits; AID 707; in the data active = inhibition above about 80%
Cav3 T inh – inhibitors of human Cav3.2 T-type calcium channel; O95180; Cav3.2-expressing cells, Fluo-4 calcium fluorescence FDSS; stronger effect = lower value; B-score at 10 µM; 100,000 compounds, 4% hits;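 active = single-dose well whose peak fluorescence ratio is a statistical outlier from its plate by either plate-standardised score or position-corrected B-score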
sEH act – increases human soluble epoxide hydrolase activity. purified human sEH enzymatic activity, activator screen. activation, % at 2 µM. 91,000 compounds, 0.04% hits; in the data active = activation above about 37%
PostGolgi yeast – growth inhibition of a yeast mutant, post-Golgi transport screen; post-Golgi transport phenotypic cell assay; inhibition, % at 10 µM; AID 739; 98,000 compounds, 0.9% hits;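 note: yeast cells grown in 1536-well plates; yeast grown about 18 h at 30C before absorbance read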
PostGolgi ctrl – yeast control strain growth, post-Golgi counter-screen | efflux-deficient yeast background strain, growth absorbance A615, 16 h | inhibition, % at 10 µM | 98,000 compounds, 5% hits
Each line names hits and unclear results; the compound was inactive in the other large screens. Cut-off read from the data, not from the text of the source, unless noted: active = inhibition above about 30%; inactive = the rest.

CC(C)(C)N1CC(c2nc3ccccc3n2Cc2ccc(Cl)cc2)CC1=O (stereo not given)	none
O=C(c1ccccc1)c1cccc(NC(=O)c2ccc(Br)o2)c1	Cav3 T inh -3.7
CCC(c1nnnn1CCOC)N1CCN(c2cccc(C(F)(F)F)c2)CC1 (stereo not given)	none
O=C(CN1CCOCC1)N(c1ccccc1)c1ccc2ccccc2c1	none
CCCC(=O)Nc1cc(-c2nnc(OC)c3ccccc23)ccc1N1CCCCC1	PostGolgi ctrl 42.8 (no result: Cav3 T inh)
COc1ccc(Cn2c(=O)n(Cc3ccco3)c(=N)c3c4c(sc32)COC(C)(C)C4)cc1	none (no result: sEH inh, sEH act)
N=c1c2c(-c3ccccc3)c(-c3ccccc3)n(Cc3ccco3)c2ncn1CCN1CCOCC1	Cav3 T inh -10.8, PostGolgi yeast 52.3
CCC1=C(OC(=O)N(CC)CC)N2C(=O)OC(=NCC3CC3)[C@]2(C)[C@H]2C1=CC[C@H]1C(=O)N(CC)C(=O)[C@H]12	none (no result: sEH inh, sEH act, PostGolgi yeast, PostGolgi ctrl)
COc1ccc(-c2ccnc3nc(Sc4ncc(C(F)(F)F)cc4Cl)nn23)cc1	PostGolgi ctrl 39.7
CCCNC(=S)N1CCC(NC(=O)C2CCCCC2)CC1	none
Cc1ccc(-c2nc(NC(=O)c3nn(C)cc3[N+](=O)[O-])sc2C)cc1	none
O=C(CN(C1CCCCC1)C1CCCCC1)N1CCc2ccccc2C1	Cav3 T inh -5.8
CCCOc1ccc(C(=O)C(CN2CCOCC2)c2ccccc2)cc1 (stereo not given)	none (no result: PostGolgi yeast, PostGolgi ctrl)
COc1cc(/C=N/NC(=Nc2ccc(C)cc2)c2nc3ccccc3s2)ccc1O	PostGolgi ctrl 55
OCC[C@@H]1C[C@H](O)[C@@H](O)[C@]2(CCCO2)O1	none (no result: sEH inh, sEH act, PostGolgi yeast, PostGolgi ctrl)
O=C(CNC1CCCCCC1)Nc1ccc(N2CCCC2)cc1	none (no result: Cav3 T inh)
CN1CC(c2ccccn2)C2(SC(=S)N(Cc3ccccc3)C2=O)C12C(=O)Nc1ccccc12 (stereo not given)	Cav3 T inh -4.8
O=C(NCc1ccco1)c1ccc(Cn2c(=O)c3ccccc3n(Cc3cccc(F)c3)c2=O)cc1	none
CC(=O)N1CCN(c2ccccc2NC(=O)COc2cc(C)ccc2C(C)C)CC1	Cav3 T inh -5.74
CCOC(=O)c1nnc(-c2ccccc2)nc1NCc1ccc(Cl)cc1	PostGolgi ctrl 38.8
CCOC(=O)c1nnc(-c2ccccc2)o1	Cav3 T inh -4.5
Cc1ccccc1CN(c1ccc(C(=O)Nc2ccccc2C(=O)NCc2ccco2)cc1)S(C)(=O)=O	none
CCn1c(COc2ccc(C)cc2)nnc1SCc1nc2ccccc2[nH]1	none
Cn1c(-c2c(N)n(CCc3ccccc3)c3nc4ccccc4nc23)nc2ccccc21	PostGolgi yeast 88, PostGolgi ctrl 78
COc1ccccc1S(=O)(=O)Cc1ccc(C(=O)NC(C)c2ccc3c(c2)OCCO3)o1 (stereo not given)	none
COCCNC(=O)c1ccc(CN2CCOCC2)cc1	none (no result: PostGolgi yeast, PostGolgi ctrl)
O=c1c2ccccc2n(Cc2cccc(F)c2)c(=O)n1C1CCCC1	PostGolgi ctrl 40 (no result: sEH inh, Cav3 T inh, sEH act)
O=C(CN1CCN(c2ccccn2)CC1)N(c1ccccc1)c1ccc2ccccc2c1	Cav3 T inh -6.3, PostGolgi ctrl 66 (no result: sEH inh, sEH act)
CN(Cc1ccccc1)Cc1nc2c(c(=O)n(C)c(=O)n2C)n1Cc1ccc(F)cc1	Cav3 T inh -4.3
Cc1cccc(C)c1NC(=O)C(C)c1ccc(-c2ccccc2)c(F)c1 (stereo not given)	Cav3 T inh -4.31
Cc1cccc(OCC(=O)Nc2ccccc2N2CCN(C(=O)C(C)C)CC2)c1C	Cav3 T inh -4.92, PostGolgi ctrl 41.6
Cn1nnc2cc(C(=O)NCc3ccco3)ccc21	none
CN1CCc2c(c3c(n2C)CCN(C)[C@H]3c2ccccc2F)[C@@H]1c1ccccc1F	none
CSc1nc(C)cc(C)c1S(=O)(=O)c1ccccc1C	Cav3 T inh -6.5
CC(=O)Nc1ccc(S(=O)(=O)Nc2cccc(-c3nc4ccccc4o3)c2)cc1	none
Cc1c(Cl)cccc1NC(=S)NCCC(c1ccccc1)c1ccccc1	Cav3 T inh -6.9 (no result: sEH inh, sEH act, PostGolgi yeast, PostGolgi ctrl)
O=C(Nc1nc2ccc(Cl)cc2s1)c1ccc(Br)o1	Cav3 T inh -3.57
O=C(Cn1[nH]c(=O)c2ccccc2c1=O)OCC(=O)N(Cc1ccccc1)Cc1ccccc1	Cav3 T inh -4.4
COc1ccccc1Oc1cc(C#N)c(C#N)cc1-n1nnc2ccccc21	PostGolgi ctrl 30.3 (no result: Cav3 T inh)
CCOC(=O)c1c(C)oc2c1c(C(c1cccnc1)N1CCOCC1)c(O)c1ccccc12 (stereo not given)	PostGolgi ctrl 37 (no result: sEH inh, sEH act)
CC(C)c1ccc(NC(=O)NC2CCN(CC(=O)Nc3cccc4ccccc34)CC2)cc1	sEH inh 90 (no result: Cav3 T inh)
CC1OC2(OC1C)C(=O)Nc1ccccc12 (stereo not given)	none
Cc1sc2ncnc(SCC(=O)N3CCCC3=O)c2c1C	none
